According to PubChem BioAssay (NCATS):
Values joined by “and” are separate entries in the source; they are usually repeats but may differ in a detail not shown here. Equal values may be shown once. Records with an inconclusive call do not appear. Values without a mark were called inactive. Active and inactive are the calls of the source. The call rests on the fitted dose curve; in most records, active means well fitted inhibition curve with a large enough effect; inconclusive means small, poorly fitted or top-dose-only effect; inactive means flat fitted curve, though single readings scatter.

Test system: CRL-7250
Experiment: Cytotoxic Profiling of Annotated Libraries Using Quantitative High-Throughput Screening (AID 1296008); further: nearly all actives have a fitted effect of over 60% in size
Conditions: Five cell lines viability, CellTiter-Glo ATP luminescence, 48-72 h; max response: hits give low values
Outline: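 Compounds were pin-transferred onto cells and incubated 48 or 72 hr at 37 degree Celsius, 95% humidity. CellTiter-Glo was added, plates sat 10 min at room temperature, then ATP-coupled luminescence was imaged as the viability read-out.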
On the % scale 0 is the no-effect control and ±100 the full control effect; potency means the concentration at half of the fitted maximal effect.

Structure (SMILES)	Potency	outcome	max response
O=c1[nH]nc(OCCCc2ccc(Cl)cc2)c(NCc2cccnc2)c1Br	6.51 µM (active)		
COc1ccc2c(c1)c(C1=C(c3c[nH]c4ccccc34)C(=O)NC1=O)cn2CCCN(C)C		inactive	
NC[C@H]1O[C@H](O[C@@H]2[C@@H](O)[C@@H](O[C@H]3O[C@H](CO)[C@@H](O)[C@H](N)[C@@H]3O)[C@H](N)C[C@@H]2N)[C@H](O)[C@@H](O)[C@H]1O			-1.7%
COc1cc2c(cc1OC)CC(=O)N(CCCN(C)C[C@H]1Cc3cc(OC)c(OC)cc31)CC2			4.25%
CC(C)c1onc(-c2c(Cl)cccc2Cl)c1COc1ccc(C=Cc2cccc(C(=O)O)c2)c(Cl)c1			-1.7%
COc1nccc(-c2c(-c3ccc(F)cc3)ncn2C2CCC(O)CC2)n1 (stereo not given)			2.19% and -0.385%
CCCCC[C@H](O)C=C[C@H]1[C@H](O)CC(=O)[C@H]1CCCCCCC(=O)O			-0.21%
CN1CC(=O)N2C(Cc3c([nH]c4ccccc34)[C@H]2c2ccc3c(c2)OCO3)C1=O (stereo not given in full)			-5.59%
CN1C(=O)C(Cc2c[nH]c3ccccc23)NC1=S (stereo not given)			3.65% and -1.79%
CNC(=O)c1ccc2c(C(=Nc3cccc(CN(C)C)c3)c3ccccc3)c(O)[nH]c2c1			-0.775% and -15%
Cc1nc2c([nH]1)CCN(C(=O)c1ccc(NC(=O)c3ccccc3-c3ccccc3)cc1)c1ccccc1-2			1.7% and 3.01%
O=C1NC(=O)C(c2cnc3ccccn23)=C1c1cn2c3c(cccc13)CN(C(=O)N1CCOCC1)CC2	0.0166 µM (active)		
CN[C@@H](C)[C@H]1[C@H](O)C[C@@]2(C)[C@@H]3CC[C@H]4C(C)(C)[C@@H](NC)CC[C@@]45C[C@@]35CC[C@]12C			-4.48% and 3.02%
CCN1CCN(c2ccc(Nc3cc(N(C)C(=O)Nc4c(Cl)c(OC)cc(OC)c4Cl)ncn3)cc2)CC1	7.31 µM (active)		
COc1ccc(Cn2ccc3ccc(C(=O)NO)cc32)cc1			-16.1% and -2.36%
